The structures appear in SMILES notation. Records with an inconclusive call do not appear. Entries that show only a call come without a potency. The source made the active and inactive calls. Unless noted, calls follow the shape of the dose curve; as a rule, active = well fitted curve in the direction sought with a large enough effect; inconclusive = small, poorly fitted or top-dose-only effect, or another doubt; inactive = no such curve, though single readings can be large; an effect the other way counts as inactive or inconclusive.

In assay [1] the target is phosphoglycerate mutase (Leishmania major) (UniProt Q4Q090). Briefly: qHTS Validation Assay to Find Inhibitors of Phosphoglycerate Mutase (AID 504548). Also: series mostly up to about 58 µM. A digest of the protocol: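 Lm PGAM 1.25nM final; 100 mM TEA pH 7.6, 5 mM MgCl2, 0.01% Tween-20; 45 min RT; Kinase-GloPlus, 10 min; end-point luminescence. Enzyme-free wells as negative controls.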
Chain of phosphoglycerate mutase (Leishmania major) (Q4Q090 1-553): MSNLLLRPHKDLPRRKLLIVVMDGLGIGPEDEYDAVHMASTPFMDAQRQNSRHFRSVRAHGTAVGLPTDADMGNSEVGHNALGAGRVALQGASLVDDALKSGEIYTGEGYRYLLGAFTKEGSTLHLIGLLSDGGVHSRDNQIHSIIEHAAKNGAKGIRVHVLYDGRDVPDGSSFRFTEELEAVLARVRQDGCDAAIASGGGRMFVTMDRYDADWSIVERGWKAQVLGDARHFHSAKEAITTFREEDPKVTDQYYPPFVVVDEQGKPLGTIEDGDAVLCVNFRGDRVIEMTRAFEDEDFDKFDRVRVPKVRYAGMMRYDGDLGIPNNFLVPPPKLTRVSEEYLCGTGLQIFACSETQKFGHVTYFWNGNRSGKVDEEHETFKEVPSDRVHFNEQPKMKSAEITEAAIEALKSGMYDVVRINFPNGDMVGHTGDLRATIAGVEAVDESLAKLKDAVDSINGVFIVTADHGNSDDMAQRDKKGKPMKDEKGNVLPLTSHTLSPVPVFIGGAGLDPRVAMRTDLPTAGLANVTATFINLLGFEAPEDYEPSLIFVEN
In general terms: In qHTS, concentration-response curves come from the screen itself.

The nature of assay [2]: qHTS for Inhibitors of ATXN expression: Validation of Cytotoxic Assay (AID 588349). A digest of the protocol:
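Read-out: ATP-based luminescence (CellTiter Glo) reflecting viability of HEK293 cells after 72 hr incubation at 37 degrees C with a concentration series of each compound.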

A short description of assay [3]: qHTS for Inhibitors of ATXN expression: Validation (AID 588378). Also: series mostly up to about 57 µM; nearly all actives have a fitted effect of over 75% in size. A digest of the protocol: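 Cells: HEK293-ATXN2-FFLuc, phenol-red free DMEM, 2 h attachment. Compound pin-transfer, 24 h, 37 degrees C, 5% CO2. CellTiter-Fluor 30 min, Ex405/Em525; Bright-Glo 5 min, luminescence 2 s exposure.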
The target in assay [4] is Ubiquitin carboxyl-terminal hydrolase 1 (Homo sapiens) (UniProt O94782). The assay is described as follows: Inhibitors of USP1/UAF1: Pilot qHTS (AID 504865).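 Also: rhodamine fluorescence freed from ubiquitin-rhodamine substrate followed over time; top concentration of the series differs between compounds; nearly all actives have a fitted effect of over 35% in size.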 A digest of the protocol:
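1nM USP1/UAF1 + cpd, 15 min RT; start w/ Ub-Rho 150nM final; kinetic FL 480/540 nm, 6 reads q60 s. Buffer 50mM HEPES pH 7.8, 0.5mM EDTA, 1mM TCEP, 0.01% Tween-20, 0.1 mg/ml BSA.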

Assay [5] deals with Androgen receptor (Homo sapiens) (UniProt P10275). The assay is described as follows: qHTS assay for small molecule agonists of androgen receptor signaling (AID 588515; active = well fitted curve in the direction sought with a large enough effect in the signal ratio, with a control signal flat; the % refers to the signal ratio; also: potency is read from the fitted curve at half-maximal effect). The settings on record: AR-UAS-bla HEK293, beta-lactamase ratio, agonist 16 h; activation: active compounds read high. The essentials: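 EC50 and efficacy came from Hill fits of titrations (up to 92 uM) normalized to 30 nM R1881 as 100% and DMSO as 0%. Compound exposure was 16 h at 37 C on AR-UAS-bla HEK293 cells, with a 405/460/530 nm CCF4 fluorescence read.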
Chain of Androgen receptor (Homo sapiens) (P10275 whole entry, looked up): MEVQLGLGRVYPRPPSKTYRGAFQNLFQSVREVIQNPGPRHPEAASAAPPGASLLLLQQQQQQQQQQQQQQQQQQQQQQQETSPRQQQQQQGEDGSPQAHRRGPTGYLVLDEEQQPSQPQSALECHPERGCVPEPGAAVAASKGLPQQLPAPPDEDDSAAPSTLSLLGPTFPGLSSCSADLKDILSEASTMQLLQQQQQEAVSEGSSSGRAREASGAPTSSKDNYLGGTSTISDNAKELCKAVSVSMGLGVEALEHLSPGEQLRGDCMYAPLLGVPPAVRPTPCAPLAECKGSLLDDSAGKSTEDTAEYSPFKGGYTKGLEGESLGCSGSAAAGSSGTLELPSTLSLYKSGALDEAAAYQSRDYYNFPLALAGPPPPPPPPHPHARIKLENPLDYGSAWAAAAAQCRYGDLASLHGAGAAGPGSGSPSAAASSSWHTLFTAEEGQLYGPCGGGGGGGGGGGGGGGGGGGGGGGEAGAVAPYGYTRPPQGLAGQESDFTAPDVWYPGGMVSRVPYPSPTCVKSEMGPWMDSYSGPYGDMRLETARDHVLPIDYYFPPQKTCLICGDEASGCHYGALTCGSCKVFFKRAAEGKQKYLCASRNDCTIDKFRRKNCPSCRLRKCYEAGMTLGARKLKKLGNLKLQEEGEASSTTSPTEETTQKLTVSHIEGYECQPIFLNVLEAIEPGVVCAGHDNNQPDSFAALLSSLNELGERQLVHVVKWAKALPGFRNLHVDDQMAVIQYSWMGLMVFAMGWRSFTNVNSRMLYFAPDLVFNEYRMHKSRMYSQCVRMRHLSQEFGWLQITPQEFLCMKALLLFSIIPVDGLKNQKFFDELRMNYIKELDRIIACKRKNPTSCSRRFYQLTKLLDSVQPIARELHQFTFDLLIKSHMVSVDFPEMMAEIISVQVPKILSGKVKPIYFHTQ

Chain of Ubiquitin carboxyl-terminal hydrolase 1 (Homo sapiens) (O94782 whole entry, looked up): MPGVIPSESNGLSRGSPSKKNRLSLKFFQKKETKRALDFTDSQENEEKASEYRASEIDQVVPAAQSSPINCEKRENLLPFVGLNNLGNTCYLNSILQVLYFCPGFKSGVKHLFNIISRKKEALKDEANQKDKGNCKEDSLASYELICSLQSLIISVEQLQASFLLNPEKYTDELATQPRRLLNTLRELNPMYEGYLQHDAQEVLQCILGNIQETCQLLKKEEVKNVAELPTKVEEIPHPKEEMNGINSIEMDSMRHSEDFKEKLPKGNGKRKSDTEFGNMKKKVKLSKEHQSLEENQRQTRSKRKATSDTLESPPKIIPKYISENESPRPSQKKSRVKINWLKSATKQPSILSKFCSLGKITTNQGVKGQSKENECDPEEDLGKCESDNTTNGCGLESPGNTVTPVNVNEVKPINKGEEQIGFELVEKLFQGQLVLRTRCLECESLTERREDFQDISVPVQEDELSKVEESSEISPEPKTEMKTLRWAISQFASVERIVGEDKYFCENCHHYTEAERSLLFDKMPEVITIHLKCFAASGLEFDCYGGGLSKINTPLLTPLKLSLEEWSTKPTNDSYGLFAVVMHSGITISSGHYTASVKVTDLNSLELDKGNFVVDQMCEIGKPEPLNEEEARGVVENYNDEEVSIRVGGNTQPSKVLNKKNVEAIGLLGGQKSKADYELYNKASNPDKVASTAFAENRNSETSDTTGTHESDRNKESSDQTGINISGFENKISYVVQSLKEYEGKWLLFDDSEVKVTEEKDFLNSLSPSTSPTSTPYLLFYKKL

Consider `O=C(O)COCCN1CCN(C(c2ccccc2)c2ccc(Cl)cc2)CC1` (stereo unspecified), for which the outcome in assay [1] and in assay [3] was inactive. Moreover, the Potency entry in assay [2] was “inactive”.

`Oc1ccc(C2CNCCc3c2cc(O)c(O)c3Cl)cc1` (stereo unspecified): the call in assay [1] and in assay [3] was inactive. In addition, the Potency result in assay [4] and in assay [2] was “inactive” each time.

On to `CCn1cc(C(=O)O)c(=O)c2cc(F)c(N3CCNC(C)C3)c(F)c21` (stereo unspecified), for which the compound was classed as inactive in assay [1] and in assay [3]. In addition, the Potency result in assay [2] was “inactive”.

As for `Cc1cccc(-c2[nH]c(C(C)(C)C)nc2-c2ccc3nccnc3c2)n1`, the result in assay [1] was inactive. Further, the Potency entry in assay [2] is “inactive”.

For the compound `CCC(C)N(C)C(=O)c1cc2ccccc2c(-c2ccccc2Cl)n1` (stereo unspecified), the result in assay [1] and in assay [3] was inactive. Moreover, the Potency result in assay [2] was “inactive”.

With `Nc1nc2c(ncn2COCCO)c(=O)[nH]1`, the compound was called inactive in assay [1] and in assay [3]. In assay [2], the Potency entry was “inactive”.

Turning to `OC(CCN1CCCCC1)(c1ccccc1)C1CC2C=CC1C2` (stereo unspecified), the compound was called inactive in assay [1]. For the same compound, in assay [4], the Potency entry is “inactive”.

For `CCCCNc1cc(C(=O)O)cc(S(N)(=O)=O)c1Oc1ccccc1`, the compound was called inactive in assay [1] and in assay [3]. Moreover, in assay [2], the Potency result is “inactive”.

For the compound `C[C@]12CCC(=O)C=C1CC[C@@H]1[C@@H]2[C@@H](O)C[C@@]2(C)[C@H]1CC[C@]2(O)C(=O)CO`, the compound was called inactive in assay [1] and in assay [3]. The Potency entry in assay [4] and in assay [2] was “inactive” throughout. In assay [5], the Potency was 14.1 nM (active).

In the case of `Cc1cn[nH]c1`, the compound was called inactive in assay [1] and in assay [3]. The Potency result in assay [4] and in assay [2] was “inactive” each time.

Take `CCN(CC)CCCC(C)Nc1ccnc2cc(Cl)ccc12` (stereo unspecified): in assay [1], the result was inactive.

With `Cc1ccc(N(CC2=NCCN2)c2cccc(O)c2)cc1`, in assay [1], the compound was called inactive.

For the compound `Cc1[nH]c(=O)c(C#N)cc1-c1ccc2nccn2c1`, in assay [1], the outcome was inactive.

As to `c1ccc([C@H]2CN3CCSC3=N2)cc1`, the outcome in assay [1] and in assay [3] was inactive. Besides, the Potency entry in assay [2] was “inactive”.

As for `Cc1cnc(NC(=O)C2=C(O)c3ccccc3S(=O)(=O)N2C)s1`, the compound was classed as inactive in assay [1] and in assay [3]. Moreover, in assay [2], the Potency result was “inactive”.

The values are drawn from PubChem BioAssay (NCATS).
